The nature of assay [1]: ATG_XTT_Cytotoxicity: Cytotoxicity Assessment in the Attagene TRANS-FACTORIAL HepG2 Assay (AID 2283584).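 On AC50: XTT signal for cell number as viability in transfected HepG2 cells; cells exposed to compound for 24 h before reading; active means loss of viability signal versus DMSO baseline.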 The procedure, abridged: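 Transfect HepG2 with GAL4-UAS reporter units, dose compound, incubate 24 h, then measure viable cell number by XTT. Fit concentration response against DMSO baseline.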
The nature of assay [2]: TOX21_p53_BLA_p2_viability: Viability Assessment in the Tox21 HCT-116 p53 Agonism Beta-lactamase Assay, Phase 2 (AID 2283591).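 Further: compound exposure lasted 16 h at 37 °C; actives lower the ATP signal meaning cytotoxicity.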 The procedure, abridged:
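Cytotoxicity readout: CellTiter-Glo ATP luminescence, 30 min at room temperature, after the beta-lactamase read. Cells were HCT116 exposed 16 h at 37C to compounds pin-transferred at 217-fold dilution from DMSO stocks.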

Assay [3] addresses Cellular tumor antigen p53 (Homo sapiens) (UniProt P04637). The experiment in a line: TOX21_p53_BLA_p2_ratio: Tox21 HCT-116 p53 Agonism Beta-lactamase Assay, Ratio, Phase 2 (AID 2283592). An outline of the steps: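 An inducible beta-lactamase reporter in HCT116 cells signals p53 pathway activation. After 16 h chemical exposure at 37C, cells load CCF4-AM substrate for 2 h at room temperature; activity is the cleaved/uncleaved emission ratio relative to DMSO.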

Assay [4] is described as follows: TOX21_p53_BLA_p3_viability: Viability Assessment in the Tox21 HCT-116 p53 Agonism Beta-lactamase Assay, Phase 3 (AID 2283593).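 Further: cells exposed to compound for 16 h before reading.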 An outline of the steps: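 Cellular ATP was quantified by CellTiter-Glo luminescence, read after 30 min at room temperature. Beforehand, HCT116 cells (4000/well) received compound 5 h post-seeding, 217-fold diluted from DMSO, then incubated 16 h at 37C.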

Assay [5] deals with Cellular tumor antigen p53 (Homo sapiens) (UniProt P04637). The experiment in a line: TOX21_p53_BLA_p3_ratio: Tox21 HCT-116 p53 Agonism Beta-lactamase Assay, Ratio, Phase 3 (AID 2283596). An outline of the steps: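 HCT116 p53-bla cells (4000/well) given compound in DMSO (217-fold dilution) after 5 h, incubated 16 h at 37C. CCF4-AM substrate 2 h at room temperature; 460/530 nm emission ratio, gain fitted against DMSO.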

SMILES strings stand for the structures. Results filed as inconclusive are left out. The source made the active and inactive calls. How the source made its calls: active means hit-call score of the fitted dose curve at least 0.9, where 1 is the maximum; inconclusive means response in the unintended direction; inactive means score below 0.9.

These results are taken from PubChem BioAssay (EPA / NIEHS).

By AC50 is commonly meant the midpoint of the concentration-response curve, whichever way the signal moves.

Sequence of Cellular tumor antigen p53 (Homo sapiens) (P04637 whole entry, looked up): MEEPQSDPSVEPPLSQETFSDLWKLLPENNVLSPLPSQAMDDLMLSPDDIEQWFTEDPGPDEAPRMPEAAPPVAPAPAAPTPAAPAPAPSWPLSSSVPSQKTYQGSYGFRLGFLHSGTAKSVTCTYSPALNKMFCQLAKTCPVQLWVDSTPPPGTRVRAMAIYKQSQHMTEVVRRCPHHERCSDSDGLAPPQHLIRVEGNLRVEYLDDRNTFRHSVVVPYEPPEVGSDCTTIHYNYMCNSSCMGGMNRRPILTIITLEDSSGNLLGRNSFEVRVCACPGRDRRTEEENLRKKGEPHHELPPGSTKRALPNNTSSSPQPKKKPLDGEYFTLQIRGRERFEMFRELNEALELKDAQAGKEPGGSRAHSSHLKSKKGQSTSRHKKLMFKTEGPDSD

Take `CC(O)(CS(=O)(=O)c1ccc(F)cc1)C(=O)Nc1ccc(C#N)c(C(F)(F)F)c1` (stereo not drawn): the compound was classed as inactive in assay [1], in assay [2], in assay [3], in assay [4] and in assay [5].

As to `CCOc1ccc(N)cc1`, the call in assay [1], in assay [2], in assay [3], in assay [4] and in assay [5] was inactive.

As to `O=C(NC(=O)c1c(F)cccc1F)Nc1cc(Cl)c(OC(F)(F)C(F)C(F)(F)F)cc1Cl` (stereo not drawn), the outcome in assay [1], in assay [2], in assay [3], in assay [4] and in assay [5] was inactive.

With `O=S1OC[C@@H]2[C@H](CO1)[C@]1(Cl)C(Cl)=C(Cl)[C@@]2(Cl)C1(Cl)Cl` (stereo partly drawn), the compound was classed as inactive in assay [1], in assay [3] and in assay [5]. In addition, the AC50 in assay [2] is 67.1 µM (active); in assay [4] it was 84.1 µM (active).

Turning to `Brc1ccc(Br)cc1`, the outcome in assay [1], in assay [2], in assay [3], in assay [4] and in assay [5] was inactive.

As for `CCCCCCCCCCCCN(C)C`, the result in assay [1], in assay [2], in assay [3], in assay [4] and in assay [5] was inactive.

Take `Cc1cc(SCc2sc(-c3ccc(C(F)(F)F)c(F)c3)nc2C)ccc1OCC(=O)O`: the outcome in assay [1] was inactive. The AC50 was 15.2 µM (active) in assay [2], 54.1 µM (active) in assay [3], 35.3 µM (active) in assay [4] and 48.2 µM (active) in assay [5].

Turning to `CCOP(=S)(OCC)OP(=S)(OCC)OCC`, the call in assay [1], in assay [2], in assay [3], in assay [4] and in assay [5] was inactive.

As for `OC(c1ccc(Cl)cc1)(c1ccc(Cl)cc1)c1cccnc1`, the AC50 in assay [1] is 67.7 µM (active); in assay [2], 46.1 µM (active); in assay [3] it was 44.3 µM (active). Further, the call in assay [4] and in assay [5] was inactive.

For `O=S(=O)(c1ccc(Cl)cc1)c1cc(Cl)c(Cl)cc1Cl`, the call in assay [1], in assay [2], in assay [3], in assay [4] and in assay [5] was inactive.

For `CC1(C)[C@H](/C=C2\CCSC2=O)[C@@H]1C(=O)OCc1coc(Cc2ccccc2)c1`, the outcome in assay [1], in assay [2], in assay [3], in assay [4] and in assay [5] was inactive.

Take `CC(C)[C@H](C(=O)OC(C#N)c1cccc(Oc2ccccc2)c1)c1ccc(OC(F)F)cc1` (stereo partly drawn): the compound was classed as inactive in assay [1], in assay [2], in assay [3], in assay [4] and in assay [5].

Turning to `CCN(CC)C(=O)C(Cl)=C(C)OP(=O)(OC)OC`, the compound was called inactive in assay [1], in assay [2], in assay [3], in assay [4] and in assay [5].

`CCOC(=O)CC(=O)CCl`: the outcome in assay [1], in assay [2], in assay [3] and in assay [4] was inactive. In addition, the AC50 in assay [5] is 77.9 µM (active).

On to `CCOc1cc(C=O)ccc1O`, for which the outcome in assay [1], in assay [2], in assay [3], in assay [4] and in assay [5] was inactive.

Turning to `CC(C)[C@@H](Nc1ccc(C(F)(F)F)cc1Cl)C(=O)OC(C#N)c1cccc(Oc2ccccc2)c1` (stereo partly drawn), the result in assay [1], in assay [2], in assay [3], in assay [4] and in assay [5] was inactive.

With `O=C(O)COc1ccc(Cl)cc1`, the result in assay [1], in assay [2], in assay [4] and in assay [5] was inactive.

For the compound `c1csc(-c2ccc(-c3cccs3)s2)c1`, the call in assay [1] and in assay [2] was inactive. The AC50 is 50.2 µM (active) in assay [3] and 41.9 µM (active) in assay [5].

For `Cc1cc(Cl)ccc1OC(C)C(=O)O` (stereo not drawn), the outcome in assay [1], in assay [2] and in assay [4] was inactive.

Take `CC(=O)CN(CC(C)=O)N=O`: the call in assay [1], in assay [3] and in assay [4] was inactive.

For the compound `C[C@H]1C(=O)O[C@@H]2CCN3CC=C(COC(=O)[C@](C)(O)[C@]1(C)O)[C@H]23`, the outcome in assay [1], in assay [3], in assay [4] and in assay [5] was inactive.

On to `CCOC(=O)CCN(SN(C)C(=O)Oc1cccc2c1OC(C)(C)C2)C(C)C`, for which the compound was called inactive in assay [1], in assay [2] and in assay [5].

As for `CCCCCCCCCCCCCCC(Br)C(=O)O` (stereo not drawn), the compound was classed as inactive in assay [1] and in assay [2]. The AC50 was 41.4 µM (active) in assay [4] and 75.3 µM (active) in assay [5].

Turning to `O=C(Cl)OCCOCCOC(=O)Cl`, the compound was classed as inactive in assay [1], in assay [2], in assay [3] and in assay [5].

For the compound `O=C1C[C@@H]2OCC=C3CN4CC[C@]56c7ccccc7N1[C@H]5[C@H]2[C@H]3C[C@H]46`, the compound was classed as inactive in assay [1], in assay [2], in assay [3], in assay [4] and in assay [5].

For `Clc1ccc(C(Cl)(Cl)Cl)cn1`, the outcome in assay [1], in assay [2] and in assay [4] was inactive.

As to `N#Cc1ccc(Cl)cc1`, the compound was classed as inactive in assay [1] and in assay [3].

For `O=[N+]([O-])c1cccc2ccccc12`, the result in assay [1], in assay [2], in assay [3], in assay [4] and in assay [5] was inactive.

Regarding `CC(C)(C)c1cc([N+](=O)[O-])cc(C(C)(C)C)c1O`, the result in assay [1] and in assay [4] was inactive. Besides, the AC50 was 46.1 µM (active) in assay [2], 3.81 µM (active) in assay [3] and 4.47 µM (active) in assay [5].

Take `N#Cc1ccncc1`: the call in assay [1], in assay [2], in assay [3] and in assay [5] was inactive.
